Results: PubChem BioAssay (NCATS)
Results filed as inconclusive are left out. Active and inactive are the calls of the source. The call rests on the fitted dose curve.

Columns and labels:
[1] = Primary qHTS for inhibitors of SARS-S pseudo-typed particle cell entry (AID 1479145); further: nearly all actives have a fitted effect of over 45% in size
[2] = Primary qHTS for Huh7 cytotoxicity: counterscreen for inhibitors of MERS-S pseudotyped particle cell entry (AID 1479147)
[3] = Primary qHTS for inhibitors of MERS-S pseudo-typed particle cell entry (AID 1479149); further: nearly all actives have a fitted effect of over 60% in size
[4] = Primary qHTS for Vero E6 cytotoxicity: counterscreen for inhibitors of SARS-S pseudo-typed particle cell entry (AID 1479150)

Measured: Potency

CCN(CC)C(=O)/C(C#N)=C/c1cc(O)c(O)c([N+](=O)[O-])c1
inactive: [1] | [2] | [3] | [4]

CCN(Cc1ccncc1)C(=O)C(CO)c1ccccc1 (stereo unspecified)
inactive: [1] | [2] | [3] | [4]

CCOc1cc(OCC)c(C(=O)CCC(=O)O)cc1OCC
inactive: [1] | [2] | [3] | [4]

CO[C@@]1(NC(=O)CSCC#N)C(=O)N2C(C(=O)O)=C(CSc3nnnn3C)CS[C@@H]21
inactive: [1] | [2] | [3] | [4]

C[C@]12C=CC(=O)C=C1CC[C@@H]1[C@@H]2[C@@H](O)C[C@@]2(C)[C@H]1CC[C@]2(O)C(=O)CO
inactive: [1] | [2] | [3] | [4]

C[C@@H]1[C@H](O)[C@@H](C)/C=C/C=C\C=C\C=C\C=C\C=C\C=C\[C@H](O[C@@H]2O[C@H](C)[C@@H](O)[C@H](N)[C@@H]2O)C[C@@H]2O[C@](O)(C[C@@H](O)C[C@@H](O)[C@H](O)CC[C@@H](O)C[C@@H](O)CC(=O)O[C@H]1C)C[C@H](O)[C@H]2C(=O)O (stereo in doubt)
inactive: [1] | [2] | [3] | [4]

CCOC(=O)O[C@]1(C(=O)OCCl)CC[C@H]2[C@@H]3CCC4=CC(=O)C=C[C@]4(C)[C@H]3[C@@H](O)C[C@@]21C
inactive: [1] | [2] | [3] | [4]

CN(C)CCOC(=O)COc1ccc(Cl)cc1
inactive: [1] | [2] | [3] | [4]

CC(C)(Oc1ccc(C2CC2(Cl)Cl)cc1)C(=O)O (stereo unspecified)
inactive: [1] | [2] | [3] | [4]

CCCC(=O)OCOC(=O)C1=C(C)NC(C)=C(C(=O)OC)C1c1cccc(Cl)c1Cl (stereo unspecified)
inactive: [1] | [2] | [3] | [4]

Nc1nc(-c2ccccc2)c(Br)c(=O)[nH]1
inactive: [1] | [2] | [3] | [4]

CNNCc1ccc(C(=O)NC(C)C)cc1
inactive: [1] | [2] | [3] | [4]

CC(C)(C)C(=O)Oc1ccc(S(=O)(=O)Nc2ccccc2C(=O)NCC(=O)O)cc1
inactive: [1] | [2] | [3] | [4]

COc1cc2c(Nc3ccc(Br)cc3F)ncnc2cc1OCC1CCN(C)CC1
inactive: [1] | [2] | [3] | [4]
